This is a sample that favours compounds with a hit; in the whole collection about 3.8% have one here.
HepG2 tox = counter-screen for TGF-b inhibitors: cytotoxicity in HepG2 cells | 410,000 tested, 0.76% active | HepG2 CAGA-GFP viability, ATP luminescence, 18 h | Potency, µM (series often up to 46.1 µM), for inactives: top-dose activity change, negative = cytotoxicity, hits mostly cytotoxic
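CellTiter-Glo luminescence gave cytotoxicity after 18 hours at 37 degrees C. The cells were HepG2 CAGA-GFP in 1% FBS DMEM, stimulated with 500 pg/mL TGF-beta after compound addition. %Activity was normalised to no-cell wells (complete cell-killing) and DMSO (no toxicity), and curves were fitted and classified.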
S2 tox = reduces viability in counter-screen for ATXN expression inhibitors; S2 cells (HEK-293 line with an ATXN2-luciferase reporter) viability, CellTiter-Fluor protease fluorescence, 24 h; 400,000 tested, 0.49% active; Potency, µM (top dose mostly 56.7 µM), usual class: cytotoxic; further: nearly all actives have a fitted effect of over 40% in size
HT1080 IDH1KD tx = HT-1080 IDH1 knockdown cell toxicity (counter line). 360,000 tested, 2% active. Potency, µM (doses to about 46.1 µM), for the others: at the top dose activity, negative = toxicity, actives largely listed as cytotoxic. HT-1080 IDH1 knockdown viability, ATP luminescence, 48 h;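 further: 0% = DMSO wells and -100% = cell-free medium wells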
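IDH1KD HT-1080 cells, 750/well, RPMI + 5% FBS; compound pinned after 2 h settling; 48 h, 37 °C; CellTiter-Glo luminescence; % activity normalised to DMSO and no-cell wells; curves fitted, classed by r2 and efficacy.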
ATXN2 expr inh = inhibitors of ATXN2 expression | HEK-293 ATXN2-luciferase reporter, luminescence, 24 h | AID 1745845 | Potency, µM (top dose mostly 57 µM), inactives show top-dose activity change, negative = inhibition, most hits filed as inhibitors | 360,000 tested, 0.72% active; further: on the % scale 0 is the no-effect control and ±100 the full control effect; nearly all actives have a fitted effect of over 55% in size
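ATXN2-luciferase reporter cells (luciferase flanked by upstream and downstream ATXN2 gene portions) were treated 24 h at 37 °C with compounds at up to 57 uM. SteadyGlo luminescence gave expression; GF-AFC fluorescence gave viability.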
TGFb inhibitor = blocks TGF-b signaling | HepG2 CAGA-GFP TGF-b/SMAD3 reporter, GFP fluorescence, 18 h; TGF-beta stimulated, 500 pg/mL final | Potency, µM (titrated, usually from 46.1 µM), without a hit: top-dose activity, negative = inhibition, usual class: inhibitors | 410,000 tested, 1.2% active | AID 588855; further: on the % scale 0 is the no-effect control and ±100 the full control effect; nearly all actives have a fitted effect of over 65% in size
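Smad-responsive CAGA-GFP expression was quantified in HEPG2 cells exposed to compounds and 500 pg/mL final TGF-beta for 18 h at 37 degrees C; unstimulated wells defined full inhibition.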
HT1080-NT tox = kills 2HG-producing HT-1080-NT fibrosarcoma cells; 360,000 tested, 1.6% active; Potency, µM (top dose mostly 46.1 µM), without a hit: top-dose activity, negative = less viability, actives largely listed as cytotoxic; HT-1080-NT fibrosarcoma viability, CellTiter-Glo ATP luminescence, 48 h; AID 686970;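 further: NT is the 2HG producing partner of a matched IDH1 knockdown line; 0% = DMSO-treated cells and -100% = media-only wells without cells; nearly all actives have a fitted effect of over 55% in size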
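Fibrosarcoma NT cells, 750 per well in 5% FBS RPMI, were exposed to compound for 48 hours. Viability: CellTiter-Glo luminescence.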
* hit, by the source's call; i = inactive; ? = inconclusive; · = no result given; [ ] = another dose, or the depositor's remark. The call rests on the fitted dose curve; in most records, active means well fitted curve in the direction sought with a large enough effect; inconclusive means small, poorly fitted or top-dose-only effect, or another doubt; inactive means no such curve, though single readings can be large; an effect the other way counts as inactive or inconclusive. Potency means the concentration at half of the fitted maximal effect.

SMILES | HepG2 tox | S2 tox | HT1080 IDH1KD tx | ATXN2 expr inh | TGFb inhibitor | HT1080-NT tox
Cn1ccnc1C(=O)c1cc(SCC(=O)NC2CC2)nc2ccccc12 | -8.8% | i | 0.8% | 12.1% | -1.9% | 0.4%
CCOC(=O)C1=CC[C@@H](c2ccccc2)N(S(=O)(=O)c2ccc(C)cc2)[C@H]1C#N | -64.8% | ? | ? | -15.8% | ? | 16.4µM*
CCN(CC)CCCNC(=O)c1cc(-c2ccc(Cl)c(Cl)c2)on1 | 15.8µM* | ? | ? | ? | ? | ?
CC(=O)c1ccc(F)c(-c2cc(C)cc3c2OC(CNC(=O)Cc2ccc4c(c2)OCO4)C3)c1 (stereo not drawn) | · | i | · | · | · | ·
CCN1c2ccccc2-c2nc(SCC(=O)Nc3cccc(C)c3C)ncc2S1(=O)=O | 0.1% | i | · | -10.2% | -5.0% | ·
O=Nc1c(O)n(Cc2ccc(Cl)cc2)c2ccccc12 | -57.3% | i | ? | -16.0% | -14.7% | ?
CCOc1ccc(-c2c[n+]3c(n2-c2ccccc2)CCCCC3)cc1 | -41.7% | i | 18.4µM* | ? | ? | ?
CCOc1c(Cl)cc(CNCC(O)c2ccccc2)cc1OC (stereo not drawn) | -28.9% | i | -13.1% | -8.8% | -15.0% | -19.0%
O=C(OCCN1C(=O)c2cccc3c(N4CCOCC4)ccc(c23)C1=O)c1ccc(Cl)cc1Cl | 4.5% | · | 2.31µM* | -24.5% | 50.3% | 1.84µM*
Clc1ccccc1OCCN1CCCCC1 | -18.4% | i | ? | -19.5% | 2.5% | 14.3%
CC(C)N(C(=O)[C@H]1C[C@H](CC(=O)NCC23CC4CC(CC(C4)C2)C3)C(=O)N2CCc3c([nH]c4cc(CCC(=O)N(C)C)ccc34)[C@]12C)C(C)C | -72.5% | 25.1µM* | 9.9% | ? | ? | 6.5%
COc1cc(=O)n2c(c1C(=O)NC(C)c1ccco1)CCN(Cc1cc3ccccc3o1)CC2 (stereo not drawn) | · | i | · | · | · | ·
O=C(Nc1ccccc1)N1CCC(c2nc(-c3ccc(S(=O)(=O)N4CCOCC4)cc3)no2)CC1 | -0.1% | i | 7.94µM* | -19.2% | 31.2% | 10µM*
Cc1nc2cc(C(=O)O)ccc2n1-c1ccc(C(C)C)cc1 | -2.9% | i | · | 18.8% | -9.7% | ·
COc1cccc(CN2CCOc3ccc(CN4C[C@@H](C)O[C@@H](C)C4)cc3C2)c1OC | · | i | · | · | · | ·
COc1ccc(-c2ccc3[nH]c4c(c3c2)CCN2C(=O)[C@@H]([C@H](C)O)[C@@H](N(C)C(=O)Nc3ccccc3)C[C@@H]42)cc1 | -103.3% | ? | 16.4µM* | ? | ? | 23.1µM*
CC(C)=CCc1c(O)cc2oc3c(CC=C(C)C)c(O)c(O)c(CC=C(C)C)c3c(=O)c2c1O | 8.91µM* | ? | ? | ? | 6.31µM* | ?
O=C(O)c1c(O)c(-c2ccccc2)nc2ccccc12 | · | i | · | 40.5% | · | ·
Cc1nc2nc(-c3ccccc3)cn2nc1C | -46.3% | · | -12.1% | 15.8µM* | 1.2% | -17.1%
Cc1ccc(CNS(=O)(=O)c2cc(C(=O)Nc3cccc(C(F)(F)F)c3)ccc2F)cc1 | -74.8% | · | · | · | ? | ·
Cc1ccc(-n2[nH]c(C)c(C=Nc3ccc4[nH]c(=O)[nH]c4c3)c2=O)cc1C | -83.8% | i | 23.1µM* | 1.4% | -5.6% | 23.1µM*
CCOc1ccc(/C=C/c2ccnc3ccccc23)cc1OCC | -61.7% | · | · | · | ? | ·
O=[N+]([O-])c1ccc(/C=N/Nc2ccnc3cc(Cl)ccc23)o1 | 20µM* | ? | ? | -27.5% | ? | ?
C[C@H](CO)N1C[C@H](C)[C@H](CN(C)Cc2ccc(-c3ccccc3)cc2)Oc2ccc(NS(=O)(=O)c3ccccc3)cc2CC1=O | 11.2µM* | ? | ? | ? | ? | ?
O=C(Nc1ccc(Br)cc1F)N1CCC(CN2CCc3ccccc3C2)CC1 | -31.2% | · | · | · | -5.6% | ·
SMILES | HepG2 tox | S2 tox | HT1080 IDH1KD tx | ATXN2 expr inh | TGFb inhibitor | HT1080-NT tox
COc1ccc(-c2onc(C)c2C)cc1S(=O)(=O)NCc1ccc(C)o1 | -7.6% | · | · | · | -3.6% | ·
COc1ccccc1/C=N/NC(=O)c1cccc2ccccc12 | -18.4% | i | -4.2% | -7.8% | 11.3% | -17.4%
Cc1cccc(N2CCN(C(=O)c3ccncc3)CC2)c1C | 2.7% | ? | 13µM* | 43.3% | 0.2% | 9.2µM*
COc1ccccc1OCC(=O)N(Cc1ccco1)Cc1ccccc1F | -21.4% | · | · | · | ? | ·
COc1ccc(-c2cc(-c3ccccc3)nc(N)n2)c(O)c1 | -19.2% | i | ? | 56.1% | ? | -1.0%
O=C(COc1ccccc1C(=O)Nc1ccccc1)Nc1ccc2ccccc2c1 | · | · | -9.3% | · | · | -18.0%
CCCN(CCC)CCCNC(=O)c1cc2c(-c3ccc(Cl)cc3)nn(C)c2s1 | -46.4% | 25.1µM* | · | ? | ? | ·
CCOC(=O)Cc1ccc(NC(=O)c2ccc(C(C)(C)C)cc2)cc1 | -56.7% | ? | ? | 2.82µM* | -17.1% | -29.2%
O=C(CCn1c(=O)c2cccn2c2cccnc21)N1CCN(c2ccccc2)CC1 | -19.2% | · | · | · | -8.3% | ·
COc1cccc(/C=N/NC(=O)c2ccoc2C)c1O | -57.2% | ? | 9.2µM* | ? | ? | ?
NC(=O)c1ccc[n+]([C@@H]2O[C@H](COP(=O)([O-])OP(=O)(O)OC[C@H]3O[C@@H](n4cnc5c(N)ncnc54)[C@H](O)[C@@H]3O)[C@@H](O)[C@H]2O)c1 | · | i | · | · | · | ·
Oc1ccc(CN2CCN(c3ccccc3)CC2)c2cccnc12 | -34.9% | i | 0.708µM* | ? | ? | 1.12µM*
CN(C)CC/C=C1\c2ccccc2Sc2cc(F)c(Cl)cc21 | -41.6% | ? | 11.6µM* | -17.8% | ? | 25.9µM*
O=C(CCl)N(c1ccccc1)c1c[nH]c2ccccc12 | -99.8% | 25.1µM* | 6.51µM* | ? | 8.91µM* | ?
CCN(CC)CCOC(=O)c1ccc(Nc2c3c(nc4ccccc24)CCC3)cc1 | -39.3% | 20µM* | · | ? | ? | ·

Compound activity as filed in PubChem BioAssay.
